The record followed here is publication PMC9911399, “Two distinct binding modes provide the RNA-binding protein RbFox with extraordinary sequence specificity”.

T1: RBFOX1 RRM RbFoxmut (Fox-RRM*) (Homo sapiens, UniProt Q9NWB1 109-208, R118D;E147R;N151S;E152T)
T1 sequence: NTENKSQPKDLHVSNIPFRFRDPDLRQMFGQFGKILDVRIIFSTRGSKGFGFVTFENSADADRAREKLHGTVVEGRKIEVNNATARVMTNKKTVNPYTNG

B1: UGAACAA (DNA:RNA)
RNA: GGGAGACCGGAAUUCAGAUUGUCCUGAACAAUUAAAUCCCGUCGUAGCCACCA
DNA 1: CAATCTGAATTCCGGTCTCCC
DNA 2: TGGTGGCTACGACGGGATT
B2: AUUUACA (DNA:RNA)
RNA: B1 RNA with U25A, G26U, A27U, A28U, C29A, A30C
DNA 1: CAATCTGAATTCCGGTCTCCC
DNA 2: TGGTGGCTACGACGGGATT
B3: UGAUGCG (DNA:RNA)
RNA: B1 RNA with A28U, C29G, A30C, A31G
DNA 1: CAATCTGAATTCCGGTCTCCC
DNA 2: TGGTGGCTACGACGGGATT
B4: UUGUGGU (DNA:RNA)
RNA: B1 RNA with G26U, A27G, A28U, C29G, A30G, A31U
DNA 1: CAATCTGAATTCCGGTCTCCC
DNA 2: TGGTGGCTACGACGGGATT
B5: ACACGAA (DNA:RNA)
RNA: B1 RNA with U25A, G26C, A28C, C29G
DNA 1: CAATCTGAATTCCGGTCTCCC
DNA 2: TGGTGGCTACGACGGGATT
B6: GCGUAAC (DNA:RNA)
RNA: B1 RNA with U25G, G26C, A27G, A28U, C29A, A31C
DNA 1: CAATCTGAATTCCGGTCTCCC
DNA 2: TGGTGGCTACGACGGGATT
B7: GGACGCA (DNA:RNA)
RNA: B1 RNA with U25G, A28C, C29G, A30C
DNA 1: CAATCTGAATTCCGGTCTCCC
DNA 2: TGGTGGCTACGACGGGATT
B8: UUAGUGG (DNA:RNA)
RNA: B1 RNA with G26U, A28G, C29U, A30G, A31G
DNA 1: CAATCTGAATTCCGGTCTCCC
DNA 2: TGGTGGCTACGACGGGATT
B9: GCAUGCU (DNA:RNA)
RNA: B1 RNA with U25G, G26C, A28U, C29G, A30C, A31U
DNA 1: CAATCTGAATTCCGGTCTCCC
DNA 2: TGGTGGCTACGACGGGATT
B10: GCAUUGC (DNA:RNA)
RNA: B1 RNA with U25G, G26C, A28U, C29U, A30G, A31C
DNA 1: CAATCTGAATTCCGGTCTCCC
DNA 2: TGGTGGCTACGACGGGATT
B11: CGCAUGC (DNA:RNA)
RNA: B1 RNA with U25C, A27C, C29U, A30G, A31C
DNA 1: CAATCTGAATTCCGGTCTCCC
DNA 2: TGGTGGCTACGACGGGATT
B12: GUCAUGC (DNA:RNA)
RNA: B1 RNA with U25G, G26U, A27C, C29U, A30G, A31C
DNA 1: CAATCTGAATTCCGGTCTCCC
DNA 2: TGGTGGCTACGACGGGATT
B13: GCCAUGC (DNA:RNA)
RNA: B1 RNA with U25G, G26C, A27C, C29U, A30G, A31C
DNA 1: CAATCTGAATTCCGGTCTCCC
DNA 2: TGGTGGCTACGACGGGATT
B14: GGCAUGC (DNA:RNA)
RNA: B1 RNA with U25G, A27C, C29U, A30G, A31C
DNA 1: CAATCTGAATTCCGGTCTCCC
DNA 2: TGGTGGCTACGACGGGATT
B15: GUCCGCU (DNA:RNA)
RNA: GGGAGACCGGAAUUCAGAUUGUCCGUCCGCUUUAAAUCCCGUCGUAGCCACCA
DNA 1: CAATCTGAATTCCGGTCTCCC
DNA 2: TGGTGGCTACGACGGGATT
B16: GACAUGC (DNA:RNA)
RNA: B15 RNA with U26A, C28A, G29U, C30G, U31C
DNA 1: CAATCTGAATTCCGGTCTCCC
DNA 2: TGGTGGCTACGACGGGATT
B17: ACAUGCU (DNA:RNA)
RNA: B15 RNA with G25A, U26C, C27A, C28U
DNA 1: CAATCTGAATTCCGGTCTCCC
DNA 2: TGGTGGCTACGACGGGATT
B18: UCUUCUA (DNA:RNA)
RNA: B1 RNA with G26C, A27U, A28U, A30U
DNA 1: CAATCTGAATTCCGGTCTCCC
DNA 2: TGGTGGCTACGACGGGATT
B19: CCUCCAG (DNA:RNA)
RNA: B1 RNA with U25C, G26C, A27U, A28C, A31G
DNA 1: CAATCTGAATTCCGGTCTCCC
DNA 2: TGGTGGCTACGACGGGATT
B20: GAACAGU (DNA:RNA)
RNA: B15 RNA with U26A, C27A, G29A, C30G
DNA 1: CAATCTGAATTCCGGTCTCCC
DNA 2: TGGTGGCTACGACGGGATT
B21: ACGUGUG (DNA:RNA)
RNA: B15 RNA with G25A, U26C, C27G, C28U, C30U, U31G
DNA 1: CAATCTGAATTCCGGTCTCCC
DNA 2: TGGTGGCTACGACGGGATT
B22: CCCUACC (DNA:RNA)
RNA: B15 RNA with G25C, U26C, C28U, G29A, U31C
DNA 1: CAATCTGAATTCCGGTCTCCC
DNA 2: TGGTGGCTACGACGGGATT
B23: UAUCCCC (DNA:RNA)
RNA: B15 RNA with G25U, U26A, C27U, G29C, U31C
DNA 1: CAATCTGAATTCCGGTCTCCC
DNA 2: TGGTGGCTACGACGGGATT
B24: AUUUAGC (DNA:RNA)
RNA: B15 RNA with G25A, C27U, C28U, G29A, C30G, U31C
DNA 1: CAATCTGAATTCCGGTCTCCC
DNA 2: TGGTGGCTACGACGGGATT
B25: CCCGUAG (DNA:RNA)
RNA: B15 RNA with G25C, U26C, C28G, G29U, C30A, U31G
DNA 1: CAATCTGAATTCCGGTCTCCC
DNA 2: TGGTGGCTACGACGGGATT
B26: CCUGGAG (DNA:RNA)
RNA: B15 RNA with G25C, U26C, C27U, C28G, C30A, U31G
DNA 1: CAATCTGAATTCCGGTCTCCC
DNA 2: TGGTGGCTACGACGGGATT
B27: GCAGUAG (DNA:RNA)
RNA: B1 RNA with U25G, G26C, A28G, C29U, A31G
DNA 1: CAATCTGAATTCCGGTCTCCC
DNA 2: TGGTGGCTACGACGGGATT
B28: CAGGUCU (DNA:RNA)
RNA: B15 RNA with G25C, U26A, C27G, C28G, G29U
DNA 1: CAATCTGAATTCCGGTCTCCC
DNA 2: TGGTGGCTACGACGGGATT
B29: CAUUAAC (DNA:RNA)
RNA: B1 RNA with U25C, G26A, A27U, A28U, C29A, A31C
DNA 1: CAATCTGAATTCCGGTCTCCC
DNA 2: TGGTGGCTACGACGGGATT
B30: UUCAUGC (DNA:RNA)
RNA: B15 RNA with G25U, C28A, G29U, C30G, U31C
DNA 1: CAATCTGAATTCCGGTCTCCC
DNA 2: TGGTGGCTACGACGGGATT
B31: UGCUGCA (DNA:RNA)
RNA: B15 RNA with G25U, U26G, C28U, U31A
DNA 1: CAATCTGAATTCCGGTCTCCC
DNA 2: TGGTGGCTACGACGGGATT
B32: UGCAUCC (DNA:RNA)
RNA: B1 RNA with A27C, C29U, A30C, A31C
DNA 1: CAATCTGAATTCCGGTCTCCC
DNA 2: TGGTGGCTACGACGGGATT
B33: UGCAUUC (DNA:RNA)
RNA: B1 RNA with A27C, C29U, A30U, A31C
DNA 1: CAATCTGAATTCCGGTCTCCC
DNA 2: TGGTGGCTACGACGGGATT
B34: UGCAUCG (DNA:RNA)
RNA: B1 RNA with A27C, C29U, A30C, A31G
DNA 1: CAATCTGAATTCCGGTCTCCC
DNA 2: TGGTGGCTACGACGGGATT
B35: UGCAUAG (DNA:RNA)
RNA: B1 RNA with A27C, C29U, A31G
DNA 1: CAATCTGAATTCCGGTCTCCC
DNA 2: TGGTGGCTACGACGGGATT
B36: UGCACCC (DNA:RNA)
RNA: B1 RNA with A27C, A30C, A31C
DNA 1: CAATCTGAATTCCGGTCTCCC
DNA 2: TGGTGGCTACGACGGGATT
B37: UGCAUUG (DNA:RNA)
RNA: B1 RNA with A27C, C29U, A30U, A31G
DNA 1: CAATCTGAATTCCGGTCTCCC
DNA 2: TGGTGGCTACGACGGGATT
B38: UGCAUGC (DNA:RNA)
RNA: B1 RNA with A27C, C29U, A30G, A31C
DNA 1: CAATCTGAATTCCGGTCTCCC
DNA 2: TGGTGGCTACGACGGGATT
B39: GUCCUGC (DNA:RNA)
RNA: B15 RNA with G29U, C30G, U31C
DNA 1: CAATCTGAATTCCGGTCTCCC
DNA 2: TGGTGGCTACGACGGGATT
B40: UGCGUCC (DNA:RNA)
RNA: B15 RNA with G25U, U26G, C28G, G29U, U31C
DNA 1: CAATCTGAATTCCGGTCTCCC
DNA 2: TGGTGGCTACGACGGGATT
B41: UGCAUAC (DNA:RNA)
RNA: B1 RNA with A27C, C29U, A31C
DNA 1: CAATCTGAATTCCGGTCTCCC
DNA 2: TGGTGGCTACGACGGGATT

Changes are numbered by the printed parent chain; changes in the protein carry UniProt numbers. In all, about 16,000 sequences were measured (“ka relative to ugcaugu”: median about 0.096, highest 2% from about 0.35 on). What follows is part of a selection rich in the highest values, with near analogues and random picks from the rest.

The experiment addresses T1, RBFOX1 RRM RbFoxmut (Fox-RRM*). In words: EMSA; HiTS-Eq, 1 nM pool, 10 min; buffer printed only for the single-RNA assays: 10 mM Tris pH 7.5, 150 mM NaCl, 3.4 mM EDTA, 0.001% NP-40, 30 C. The following applies: tags: His6 N-terminal (pET28a); label: 5' 32P. Summed up: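 Purified wild-type or mutant RbFox RRM at increasing concentrations was equilibrated with 1 nM of 5′-radiolabelled RNA carrying 7 randomized nucleotides for 10 min in 50 µL. Unbound RNA was separated by 8% native PAGE and sequenced. Relative association constants came from read-count changes of each RNA species compared with the control reaction, normalised to the cognate motif.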
A general note: In EMSA bound probe runs differently from free probe, usually more slowly.
Take B1: the binding signal is 0.047 KA relative to UGCAUGU.

For the molecule B2, the binding signal was 0.119 KA relative to UGCAUGU.

For B3, the binding signal is 0.141 KA relative to UGCAUGU.

As for B4, the binding signal was 0.164 KA relative to UGCAUGU.

Consider B5, for which the binding signal is 0.0925 KA relative to UGCAUGU.

For B6, the binding signal was 0.0833 KA relative to UGCAUGU.

In the case of B7, the binding signal was 0.12 KA relative to UGCAUGU.

Take B8: the binding signal was 0.0929 KA relative to UGCAUGU.

On to B9, for which the binding signal is 0.736 KA relative to UGCAUGU.

Turning to B10, the binding signal is 0.134 KA relative to UGCAUGU.

Consider B11, for which the binding signal was 0.951 KA relative to UGCAUGU.

For B12, the binding signal was 0.19 KA relative to UGCAUGU.

Turning to B13, the binding signal is 0.109 KA relative to UGCAUGU.

For the molecule B14, the binding signal was 0.739 KA relative to UGCAUGU.

Consider B15, for which the binding signal was 0.11 KA relative to UGCAUGU.

With B16, the binding signal is 0.0819 KA relative to UGCAUGU.

In the case of B17, the binding signal was 0.102 KA relative to UGCAUGU.

Regarding B18, the binding signal was 0.0886 KA relative to UGCAUGU.

As for B19, the binding signal was 0.101 KA relative to UGCAUGU.

On to B20, for which the binding signal was 0.0727 KA relative to UGCAUGU.

Consider B21, for which the binding signal was 0.203 KA relative to UGCAUGU.

As for B22, the binding signal was 0.0909 KA relative to UGCAUGU.

For the molecule B23, the binding signal is 0.0611 KA relative to UGCAUGU.

With B24, the binding signal was 0.134 KA relative to UGCAUGU.

With B25, the binding signal is 0.101 KA relative to UGCAUGU.

On to B26, for which the binding signal is 0.113 KA relative to UGCAUGU.

B27: the binding signal is 0.122 KA relative to UGCAUGU.

Regarding B28, the binding signal was 0.0783 KA relative to UGCAUGU.

As to B29, the binding signal is 0.113 KA relative to UGCAUGU.

For B30, the binding signal is 0.13 KA relative to UGCAUGU.

On to B31, for which the binding signal is 0.251 KA relative to UGCAUGU.

Consider B32, for which the binding signal was 0.421 KA relative to UGCAUGU.

On to B33, for which the binding signal was 0.13 KA relative to UGCAUGU.

With B34, the binding signal is 0.922 KA relative to UGCAUGU.

For the molecule B35, the binding signal was 0.146 KA relative to UGCAUGU.

On to B36, for which the binding signal was 0.127 KA relative to UGCAUGU.

With B37, the binding signal was 0.494 KA relative to UGCAUGU.

As to B38, the binding signal is 1.29 KA relative to UGCAUGU.

Regarding B39, the binding signal is 0.104 KA relative to UGCAUGU.

On to B40, for which the binding signal is 0.091 KA relative to UGCAUGU.

For B41, the binding signal is 0.161 KA relative to UGCAUGU.
